Assay results reported in PubChem BioAssay.

target: Left-right determination factor 2 (Homo sapiens) (UniProt O00292); assay: small molecules binding LEFTY2 protein – biochemical, small-molecule microarray, 635 nm fluorescence scan, primary screen (AID 1110); settings: higher = more signal
Sequence (O00292 whole entry, looked up): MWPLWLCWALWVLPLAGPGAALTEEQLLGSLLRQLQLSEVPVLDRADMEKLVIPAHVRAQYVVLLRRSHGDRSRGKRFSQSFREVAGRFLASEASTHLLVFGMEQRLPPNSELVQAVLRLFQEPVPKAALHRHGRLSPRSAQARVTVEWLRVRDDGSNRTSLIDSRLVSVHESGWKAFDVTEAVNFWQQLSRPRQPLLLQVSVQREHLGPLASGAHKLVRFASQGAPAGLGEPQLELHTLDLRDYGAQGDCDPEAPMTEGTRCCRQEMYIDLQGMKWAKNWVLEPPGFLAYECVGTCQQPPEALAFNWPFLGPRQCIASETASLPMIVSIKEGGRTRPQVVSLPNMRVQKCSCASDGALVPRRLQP

Compound | composite z-score
O=C1O[C@@H](c2ccccc2)[C@@H](c2ccccc2)N2[C@@H](c3ccccc3OCCO)[C@]3(C(=O)Nc4ccc(C#CCCO)cc43)[C@@H](C(=O)NC[C@H](O)c3ccccc3)[C@H]12 | -0.274
COc1ccc([Si](C)(C)[C@@H]2[C@@H](CC(=O)N3Cc4ccccc4C[C@H]3CO)O[C@]3(C(=O)N(Cc4ccc(N5CCOC5=O)cc4)c4ccccc43)[C@H]2C)cc1 | 0.874
COc1ccccc1CN1C(=O)c2ccccc2[C@](Cc2ccccc2I)(C(=O)NCC(C)C)[C@@H]1c1ccc(CO)cc1 | -1.25
CC(C)(C)OC(=O)CC[C@@]1(C(=O)NCCN2CCOCC2)N=C(c2ccc(OCCCO)cc2)O[C@@H]1c1ccccc1CN=[N+]=[N-] | -0.345
CC(C)=CCCC(C)=CC(O)C1C=CC2C(=O)NC(=O)C2N1Nc1ccccn1 (stereo unspecified) | 1.45
CC(C)N1C(=O)c2ccccc2[C@](C)(C(=O)NCC(F)(F)F)[C@@H]1c1ccc(CO)cc1 | -1.41
Cc1ccc(S[C@]2(C(=O)NCc3ccccc3)CC(=O)N(Cc3ccccc3C(F)(F)F)[C@@H]2c2ccc(CO)cc2)cc1 | -1.86
Cc1ccccc1C(O)C1C=CC2C(=O)N(c3ccccc3)C(=O)C2N1Nc1ccccc1 (stereo unspecified) | 0.256
O=C1OCCC=C[C@H]2OC34C=CCN(c5ccc6ccccc6c5)C(=O)[C@H]3N(CCO)C(=O)[C@@H]4C12 (stereo partly specified) | -0.277
COCCCNC(=O)[C@@H]1c2ccccc2C(=O)N(Cc2ccc(OC(F)(F)F)cc2)[C@H]1c1ccc(CO)cc1 | 0.0983
CCC(CC)C(O)C1C=CC2C(=O)N(c3ccccc3)C(=O)C2N1Nc1ccccc1F (stereo unspecified) | -0.527
